Results filed as inconclusive are left out. Some structures have more than one record in an assay (separate samples or runs), and their calls can disagree. The source made the active and inactive calls. Unless noted, calls come from the whole dose curve; as a rule, active = well fitted curve in the direction sought with a large enough effect; inconclusive = small, poorly fitted or top-dose-only effect, or another doubt; inactive = no such curve, though single readings can be large; an effect the other way counts as inactive or inconclusive.
What was measured:
[1] = target: Mitogen-activated protein kinase 10 (Mus musculus) (UniProt Q61831); experiment: JNK3 AlphaScreen Assay (AID 530; active = well fitted curve in either direction with a large enough effect, not every such curve was filed as active;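 note: kinase came from lysate of stimulated human HepG2 cells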; note: potency is the fitted concentration of half-maximal effect); conditions: JNK3 lysate, c-Jun phosphorylation; series mostly up to 25.6 µM
How it was run: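 qHTS titrations with 15 min compound pre-incubation before adding ATP (10 uM final). Read-out: AlphaScreen of Ser73-phosphorylated biotin-GST-cJun using HepG2 lysate JNK3 activated by IL-1β and TNFα.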

[2] = Cell Viability - NIH 3T3 (AID 541); conditions: NIH 3T3 cell viability, qHTS; activity change, negative = cytotoxicity: at 92.2 µM (top of the series);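 note: cells exposed to compound for 40 hours; nearly all actives have a fitted effect of over 25% in size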; note: potency is the fitted concentration of half-maximal effect;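 for activity change, negative = cytotoxicity: plate controls were DMSO alone for no effect and tamoxifen positive control for full effect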
How it was run: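 Cells seeded at 1000/well, rested 5 hr at 37 °C, then dosed and incubated 40 hr at 37 °C. CellTiter-Glo added, 20 min room temperature, luminescence read. AC50 by Hill fit.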

[3] = Cell Viability - SH-SY5Y (AID 544); conditions: SH-SY5Y neuroblastoma cell viability;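 note: cells exposed to compound for 40 hours; nearly all actives have a fitted effect of over 55% in size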; note: potency is the fitted concentration of half-maximal effect
How it was run: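 Cells were plated at 1500 per well and allowed 5 hr at 37 °C. Compounds were added across a concentration range and incubated 40 hr at 37 °C. CellTiter-Glo was added for 20 min at room temperature before luminescence reading.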

[4] = target: 3',5'-cyclic-AMP phosphodiesterase 4B (Homo sapiens) (UniProt Q07343); experiment: qHTS Assay for Inhibitors of PDE-IV (AID 607; active = well fitted activation curve with a large enough effect in the main read-out, with a control signal flat, not every such curve was filed as active; note: % of control where 0% means no effect); conditions: HEK293 ACTOne CNG channel cells, membrane potential fluorescence; series mostly up to 22.9 µM
Sequence of 3',5'-cyclic-AMP phosphodiesterase 4B (Homo sapiens) (Q07343 whole entry, looked up): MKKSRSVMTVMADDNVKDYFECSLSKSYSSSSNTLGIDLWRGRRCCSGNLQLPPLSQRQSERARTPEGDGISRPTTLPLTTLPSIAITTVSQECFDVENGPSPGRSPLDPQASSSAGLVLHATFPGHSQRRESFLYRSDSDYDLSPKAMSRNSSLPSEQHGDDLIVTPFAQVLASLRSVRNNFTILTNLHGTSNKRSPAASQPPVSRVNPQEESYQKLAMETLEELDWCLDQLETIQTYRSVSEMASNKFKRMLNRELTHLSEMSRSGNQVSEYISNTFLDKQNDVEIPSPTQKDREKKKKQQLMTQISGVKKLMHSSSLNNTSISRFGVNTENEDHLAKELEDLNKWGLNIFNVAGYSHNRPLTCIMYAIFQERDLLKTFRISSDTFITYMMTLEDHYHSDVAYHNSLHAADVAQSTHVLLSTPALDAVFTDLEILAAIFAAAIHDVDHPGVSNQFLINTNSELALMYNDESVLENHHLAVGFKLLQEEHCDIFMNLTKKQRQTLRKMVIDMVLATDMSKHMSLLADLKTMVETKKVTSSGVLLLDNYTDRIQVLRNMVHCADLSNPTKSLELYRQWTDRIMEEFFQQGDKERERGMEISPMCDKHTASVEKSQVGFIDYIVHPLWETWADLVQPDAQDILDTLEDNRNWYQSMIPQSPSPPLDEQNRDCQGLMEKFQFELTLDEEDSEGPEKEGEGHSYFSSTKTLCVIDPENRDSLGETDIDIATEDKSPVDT
How it was run: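 Cell-based read-out of cAMP via a modified cyclic nucleotide-gated channel and membrane potential dye (535/590 nm) in HEK293 cells expressing PDE4 endogenously. Compounds tested up to 22.9 uM final; 100 uM RO 20-1724 reference.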

[5] = Cellular Toxicity (caspase-3) HepG2 (AID 654); conditions: HepG2 caspase-3 activation, luminescence; series mostly up to 92.2 µM;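 note: cells exposed to compound for 16 hours before reading; 0% = DMSO alone and 100% = caspase signal from 100 µM tamoxifen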
How it was run: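 Caspase 3/7 activation in HepG2 is measured as rising luminescence after a 16 hr treatment at 37 °C. Values are scaled between DMSO basal and 100 uM tamoxifen, and AC50 is fitted with the Hill equation.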

[6] = Cellular Toxicity (caspase-3) Jurkat (AID 655); conditions: Jurkat caspase-3 activation, luminescence, DMSO = 0%, tamoxifen = 100%; series mostly up to 92.2 µM;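 note: cells exposed to compound for 16 h at 37 °C before reading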
How it was run: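 qHTS in human Jurkat T-cell leukemia line: 16 hr compound treatment at 37 °C, caspase-3/7 activity measured by Caspase-Glo luminescence. AC50 derived from Hill equation.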

[7] = Cellular Toxicity (caspase-3) HUV-EC-C (AID 656); conditions: HUV-EC-C cells, caspase-3 activation (apoptosis), vehicle = 0, 100 µM tamoxifen = 100%; series mostly up to 92.2 µM;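 note: cells exposed to compound for 16 h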
How it was run: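 Concentration-dependent caspase 3/7 induction was assessed in HUV-EC-C cells exposed for 16 hours. Data scaled between DMSO and tamoxifen (100 uM) controls.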

[8] = Cell Viability - HUV-EC-C (AID 542); conditions: HUV-EC-C endothelial cell viability, qHTS; series mostly up to 92.2 µM;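 note: cells exposed to compound for 40 hours; nearly all actives have a fitted effect of over 35% in size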; note: potency is the fitted concentration of half-maximal effect; for activity change, negative = cytotoxicity: % is set by controls: 0 for no effect and ±100 for the full control effect
How it was run: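 Cells were seeded at 1000 per well and incubated 5 hr at 37 °C before compound addition. After 40 hr at 37 °C, CellTiter-Glo reagent was added for 20 min and luminescence read. AC50 values came from Hill-equation modelling.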

[9] = Cell Viability - H-4-II-E (AID 543); conditions: H-4-II-E rat hepatoma viability; series mostly up to 92.2 µM;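 note: cells exposed to compound for 40 hours; nearly all actives have a fitted effect of over 35% in size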; note: potency is the fitted concentration of half-maximal effect
How it was run: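 Cells seeded at 1500 per well and rested 5 hr; compounds added; 40 hr incubation at 37 °C; CellTiter-Glo added, 20 min at room temperature; luminescence read. Hill-equation fits gave AC50.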

[10] = Cell Viability - Mesenchymal (AID 546); conditions: mesenchymal cells viability, qHTS; series mostly up to 91.7 µM;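 note: cells exposed to compound for 40 hours before reading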; note: potency is the fitted concentration of half-maximal effect
How it was run: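 CellTiter-Glo luminescence (intracellular ATP, 20 min room temperature) after 40 hr compound exposure at 37 °C of 1000 glomerulus-derived human kidney mesenchymal cells/well; AC50 values obtained by fitting qHTS concentration-response data to the Hill equation.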

[11] = viability change, negative = cytotoxic: at 92.2 µM (top of the series)

N=C(N)c1ccc(OCCCCCOc2ccc(C(=N)N)cc2)cc1
active: activity change, negative = cytotoxicity [2] -80.1%
inactive: Potency [1] | Potency [3, 11] | outcome [4] | Potency [5] | outcome [6] | outcome [7]

CC[C@H](C)C(=O)O[C@H]1C[C@@H](C)C=C2C=C[C@H](C)[C@H](CC[C@@H]3C[C@@H](O)CC(=O)O3)[C@H]21
inactive: Potency [1] | Potency [8] | outcome [6] | outcome [7]
active: activity change, negative = cytotoxicity [2] -92.8% | Potency [9] 7.94 µM | Potency [10] 7.94 µM

CCc1cc(C(N)=S)ccn1
inactive: Potency [1] | activity change, negative = cytotoxicity [2] -7.33% | Potency [8] | Potency [9] | Potency [3, 11] | Potency [10] | outcome [4] | Potency [5] | outcome [6] | outcome [7]

O=C(O)c1cc(=O)[nH]c(=O)[nH]1
inactive: Potency [1] | activity change, negative = cytotoxicity [2] -4.07% | Potency [8] | Potency [9] | Potency [3, 11] | Potency [10] | Potency [5] | outcome [6] | outcome [7]

Cc1ccnc2c1NC(=O)c1cccnc1N2C1CC1
inactive: Potency [1] | activity change, negative = cytotoxicity [2] -11% | Potency [8] | Potency [9] | Potency [3, 11] | Potency [10] | Potency [5] | outcome [6] | outcome [7]

Cc1ccc(S(=O)(=O)N[C@@H](Cc2ccccc2)C(=O)CCl)cc1
inactive: Potency [1]

O=c1oc2c(O)c(O)cc3c(=O)oc4c(O)c(O)cc1c4c23
active: Potency [1] 1.26 µM

CC1=NN(c2ccccc2)C(=O)C1
inactive: Potency [1] | activity change, negative = cytotoxicity [2] -5.02% | Potency [8] | Potency [9] | Potency [3, 11] | Potency [10] | outcome [4] | Potency [5] | outcome [6] | outcome [7]

O=C(N[C@H](CO)[C@H](O)c1ccc([N+](=O)[O-])cc1)C(Cl)Cl
inactive: Potency [1] | activity change, negative = cytotoxicity [2] -14.2% | Potency [8] | Potency [9] | Potency [3, 11] | Potency [10] | Potency [5] | outcome [6] | outcome [7]

Cc1cccc(Nc2ccncc2S(=O)(=O)NC(=O)NC(C)C)c1
inactive: Potency [1]

CC(=O)[C@H]1CC[C@H]2[C@@H]3CCC4=CC(=O)CC[C@]4(C)[C@H]3CC[C@]12C
active: activity change, negative = cytotoxicity [2] -129% | Potency [9] 39.8 µM | viability change, negative = cytotoxic [3, 11] -101%
inactive: Potency [1] | Potency [8] | viability change, negative = cytotoxic ([3]; at 92.2 µM (top of the series)) -22.5% | Potency [10] | Potency [5] | outcome [6] | outcome [7]

CCCCOc1ccc(CC(=O)NO)cc1
inactive: Potency [1]

Cc1noc(NS(=O)(=O)c2ccc(N)cc2)c1C
inactive: Potency [1] | activity change, negative = cytotoxicity [2] -8.82% | Potency [8] | Potency [9] | Potency [3, 11] | Potency [10] | outcome [4] | Potency [5] | outcome [6] | outcome [7]

CC(C)(Sc1cc(C(C)(C)C)c(O)c(C(C)(C)C)c1)Sc1cc(C(C)(C)C)c(O)c(C(C)(C)C)c1
inactive: Potency [1] | outcome [4]

NC(=O)c1cccc(N)c1
inactive: Potency [1] | outcome [4]

COC(=O)Nc1nc2ccc(C(=O)c3ccccc3)cc2[nH]1
inactive: Potency [1] | outcome [4]

COc1ncnc(NS(=O)(=O)c2ccc(N)cc2)c1OC
inactive: Potency [1] | outcome [4]

O=C(O)c1cccnc1
inactive: Potency [1] | outcome [4]

COc1cc2ncnc(Nc3cccc(Cl)c3)c2cc1OC
inactive: Potency [1] | outcome [4]

COc1ccc2c(c1)c(CC(=O)OCC(=O)O)c(C)n2C(=O)c1ccc(Cl)cc1
inactive: Potency [1] | outcome [4]

CNNCc1ccc(C(=O)NC(C)C)cc1
inactive: Potency [1] | outcome [4]

Nc1ccc(S(=O)(=O)Nc2ccccn2)cc1
inactive: Potency [1] | outcome [4]

NC(N)=NC(N)=NCCc1ccccc1
inactive: Potency [1] | Potency [8] | Potency [3, 11] | Potency [10] | outcome [4] | Potency [5] | outcome [6] | outcome [7]

COc1cnc(NS(=O)(=O)c2ccc(N)cc2)nc1
inactive: Potency [1] | outcome [4]

CC(=O)Oc1ccccc1C(=O)Nc1ncc([N+](=O)[O-])s1
active: Potency [2] 31.6 µM | Potency [8] 31.6 µM | Potency [9] 31.6 µM | Potency [3, 11] 25.1 µM
inactive: Potency [5] | outcome [6] | outcome [7]

OCc1ccc(-c2nn(Cc3ccccc3)c3ccccc23)o1
inactive: outcome [4]

CC1=CC(=O)c2ccccc2C1=O
inactive: Potency [1] | outcome [4]

CCOC(=O)c1ccc(OC(=O)CCCCCN=C(N)N)cc1
inactive: Potency [1] | outcome [4]

CCn1cc(C(=O)O)c(=O)c2cc(F)c(N3CCNCC3)cc21
inactive: Potency [1] | outcome [4]

Nc1[nH]c(=O)ncc1F
inactive: Potency [1] | outcome [4]

CCCOc1ccc(C(=O)OCCN(CC)CC)cc1N
inactive: Potency [1] | outcome [4]

CCn1cc(C(=O)O)c(=O)c2cc(F)c(N3CCNCC3)nc21
inactive: Potency [1] | outcome [4]

COC(=O)Nc1nc2ccc(Sc3ccccc3)cc2[nH]1
inactive: Potency [1] | outcome [4]

N[C@@H](Cc1ccc(O)c(O)c1)C(=O)O
inactive: Potency [1] | outcome [4]

COc1cc(NS(=O)(=O)c2ccc(N)cc2)nc(OC)n1
inactive: Potency [1] | outcome [4]
